Assay results published in the supplement of paper PMC10849652.
Of roughly 7,900 targets only a part is listed; those with a hit were picked by preference. About 0.6% of all pairs of compound and target were hits.

Assays:
Assay in all cases: log2 fold change, soluble protein after heating vs DMSO (PISA); higher = thermal stabilisation; K562 cells, 10 uM, 30 min; active = over 0.2 and 3.5 SD of the protein, either way, in both replicates (recomputed)
[1] = compound: CS(=O)(=O)c1ccc(-c2cnc(N)c(C(=O)Nc3ccccc3)n2)cc1
Procedure, shortened: (§1)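 K562 cells at 2×10^6 cells/mL were exposed to 10 μM compound for 30 min, then aliquots were heated for 3 min across 48°C-58°C, pooled, and extracted in PBS containing 0.5% NP-40 at 4°C. The supernatant after 21,000xg for 90 min was taken as soluble protein and measured by TMTpro 16plex LC-MS/MS with channel sums equalised. Thermal stability is reported relative to control samples, with values from duplicates. Fold changes are given on a log2 scale.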

crizotinib = compound: C[C@@H](Oc1cc(-c2cnn(C3CCNCC3)c2)cnc1N)c1c(Cl)ccc(F)c1Cl [crizotinib]
Procedure, shortened: as §1

[2] = compound: C[C@@H]1COCCN1C2=NC(=NC(=C2)C3(CC3)S(=O)(=O)C)C4=C5C=CNC5=CC=C4
Procedure, shortened: as §1

[3] = compound: C[C@H](C1=CC=C(C=C1)C(=O)NC2=C3C=CNC3=NC=C2)N
Procedure, shortened: as §1

duvelisib = compound: C[C@H](Nc1ncnc2nc[nH]c12)c1cc2cccc(Cl)c2c(=O)n1-c1ccccc1 [duvelisib]
Procedure, shortened: as §1

gandotinib = compound: Cc1cc(Nc2cc(CN3CCOCC3)c3nc(C)c(Cc4ccc(Cl)cc4F)n3n2)n[nH]1 [gandotinib]
Procedure, shortened: as §1

tozasertib = compound: Cc1cc(Nc2cc(N3CCN(C)CC3)nc(Sc3ccc(NC(=O)C4CC4)cc3)n2)n[nH]1 [tozasertib]
Procedure, shortened: as §1

[4] = compound: Cc1cc(SCc2sc(-c3ccc(C(F)(F)F)cc3)nc2C)ccc1OCC(=O)O
Procedure, shortened: as §1

doramapimod = compound: Cc1ccc(-n2nc(C(C)(C)C)cc2NC(=O)Nc2ccc(OCCN3CCOCC3)c3ccccc23)cc1 [doramapimod]
Procedure, shortened: as §1

ispinesib = compound: Cc1ccc(C(=O)N(CCCN)[C@@H](c2nc3cc(Cl)ccc3c(=O)n2Cc2ccccc2)C(C)C)cc1 [ispinesib]
Procedure, shortened: as §1

Measured: log2 fold change

MICU1 isoform 3 (UniProt Q9BPX6)
Sequence of UniProt Q9BPX6 (Q9BPX6 whole entry, looked up): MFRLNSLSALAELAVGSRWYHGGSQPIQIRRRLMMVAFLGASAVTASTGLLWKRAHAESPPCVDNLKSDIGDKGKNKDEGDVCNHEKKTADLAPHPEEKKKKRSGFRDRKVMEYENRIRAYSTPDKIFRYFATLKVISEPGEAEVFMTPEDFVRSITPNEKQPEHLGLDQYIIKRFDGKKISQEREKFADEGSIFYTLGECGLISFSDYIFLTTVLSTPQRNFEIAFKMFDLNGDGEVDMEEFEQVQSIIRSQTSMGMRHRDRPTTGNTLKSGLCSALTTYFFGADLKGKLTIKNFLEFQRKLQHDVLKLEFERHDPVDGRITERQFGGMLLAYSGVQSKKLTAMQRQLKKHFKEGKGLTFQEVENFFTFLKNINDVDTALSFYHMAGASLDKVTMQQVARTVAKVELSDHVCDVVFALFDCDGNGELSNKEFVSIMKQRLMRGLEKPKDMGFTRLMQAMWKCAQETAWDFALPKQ
active: ispinesib -0.458
inactive: [1] -0.024 | crizotinib -0.207 | [2] -0.101 | [3] 0.023 | duvelisib -0.04 | gandotinib -0.128 | tozasertib -0.102 | [4] 0.021 | doramapimod -0.011

KCTD10 (UniProt Q9H3F6)
inactive: [1] -0.035 | crizotinib 0.097 | [2] -0.027 | [3] -0.13 | duvelisib 0.05 | gandotinib 0.042 | tozasertib 0.035 | [4] -0.01 | doramapimod -0.042 | ispinesib 0.108

MDN1 (UniProt Q9NU22)
inactive: [1] -0.072 | crizotinib -0.135 | [2] 0.094 | [3] 0.002 | duvelisib 0.024 | gandotinib -0.156 | tozasertib -0.052 | [4] 0.063 | doramapimod -0.005 | ispinesib -0.117

LNPK (UniProt Q9C0E8)
Sequence of UniProt Q9C0E8 (Q9C0E8 whole entry, looked up): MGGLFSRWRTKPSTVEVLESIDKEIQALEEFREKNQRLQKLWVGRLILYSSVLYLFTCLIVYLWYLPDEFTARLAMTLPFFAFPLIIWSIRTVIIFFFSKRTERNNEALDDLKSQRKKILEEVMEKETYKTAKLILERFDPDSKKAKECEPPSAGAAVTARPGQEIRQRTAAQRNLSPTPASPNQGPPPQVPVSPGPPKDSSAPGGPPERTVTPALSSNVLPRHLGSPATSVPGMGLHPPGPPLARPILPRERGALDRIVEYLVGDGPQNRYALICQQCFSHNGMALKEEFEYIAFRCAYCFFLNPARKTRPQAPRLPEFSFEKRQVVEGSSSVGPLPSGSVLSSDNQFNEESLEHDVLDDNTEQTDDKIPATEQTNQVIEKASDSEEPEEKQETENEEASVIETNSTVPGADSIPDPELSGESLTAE
inactive: [1] -0.016 | crizotinib 0.077 | [2] 0.007 | [3] -0.036 | duvelisib -0.017 | gandotinib -0.022 | tozasertib 0.002 | [4] -0.085 | doramapimod -0.044 | ispinesib 0.022

INPP5B (UniProt P32019)
inactive: [1] 0.057 | crizotinib -0.096 | [2] -0.02 | [3] 0.042 | duvelisib -0.045 | gandotinib 0.017 | tozasertib 0.151 | [4] 0.029 | doramapimod 0.095 | ispinesib -0.005

MCL1 (UniProt Q07820)
inactive: [1] -0.079 | crizotinib 0.043 | [2] -0.158 | [3] -0.006 | duvelisib 0.052 | gandotinib 0.042 | tozasertib -0.056 | [4] 0.01 | doramapimod 0.109 | ispinesib -0.441

LRRFIP1 (UniProt Q32MZ4)
inactive: [1] -0.005 | crizotinib 0.037 | [2] 0 | [3] 0.025 | duvelisib 0.011 | gandotinib 0.056 | tozasertib -0.027 | [4] -0.059 | doramapimod -0.025 | ispinesib -0.019

LTN1 isoform 3 (UniProt O94822)
inactive: [1] -0.049 | crizotinib -0.136 | [2] -0.077 | [3] 0.128 | duvelisib -0.05 | gandotinib -0.234 | tozasertib 0.012 | [4] 0.11 | doramapimod 0.021 | ispinesib -0.229

KPNB1 (UniProt Q14974)
inactive: [1] -0.027 | crizotinib -0.201 | [2] -0.038 | [3] 0.047 | duvelisib -0.045 | gandotinib -0.09 | tozasertib 0.094 | [4] 0.083 | doramapimod 0.026 | ispinesib -0.225

MEAK7 (UniProt Q6P9B6)
Sequence of UniProt Q6P9B6 (Q6P9B6 whole entry, looked up): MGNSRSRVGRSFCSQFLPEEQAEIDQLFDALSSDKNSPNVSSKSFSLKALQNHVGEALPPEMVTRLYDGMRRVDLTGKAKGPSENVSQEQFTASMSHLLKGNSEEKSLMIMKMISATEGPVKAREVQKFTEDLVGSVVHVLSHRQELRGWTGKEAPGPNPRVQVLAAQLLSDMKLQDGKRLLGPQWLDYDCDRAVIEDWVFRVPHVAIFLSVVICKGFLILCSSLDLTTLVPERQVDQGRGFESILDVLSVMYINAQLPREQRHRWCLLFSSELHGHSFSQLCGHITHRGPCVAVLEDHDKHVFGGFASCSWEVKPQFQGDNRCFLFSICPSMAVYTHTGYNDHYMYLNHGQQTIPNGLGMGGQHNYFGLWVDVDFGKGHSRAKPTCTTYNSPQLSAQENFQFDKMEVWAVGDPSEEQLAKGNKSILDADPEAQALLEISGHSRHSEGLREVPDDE
active: crizotinib -0.259
inactive: [1] -0.005 | [2] 0.049 | [3] 0.005 | duvelisib 0.121 | gandotinib -0.224 | tozasertib 0.018 | [4] 0.024 | doramapimod 0.031 | ispinesib -0.139

MED1 (UniProt Q15648)
inactive: [1] 0.011 | crizotinib 0.014 | [2] 0.043 | [3] 0.04 | duvelisib -0.044 | gandotinib -0.025 | tozasertib -0.031 | [4] -0.05 | doramapimod 0.11 | ispinesib -0.078

INPP1 (UniProt P49441)
inactive: [1] 0.041 | crizotinib -0.016 | [2] -0.012 | [3] -0.028 | duvelisib 0.011 | gandotinib -0.084 | tozasertib 0.018 | [4] -0.043 | doramapimod -0.018 | ispinesib 0.052

MED16 (UniProt Q9Y2X0)
Sequence of UniProt Q9Y2X0 (Q9Y2X0 whole entry, looked up): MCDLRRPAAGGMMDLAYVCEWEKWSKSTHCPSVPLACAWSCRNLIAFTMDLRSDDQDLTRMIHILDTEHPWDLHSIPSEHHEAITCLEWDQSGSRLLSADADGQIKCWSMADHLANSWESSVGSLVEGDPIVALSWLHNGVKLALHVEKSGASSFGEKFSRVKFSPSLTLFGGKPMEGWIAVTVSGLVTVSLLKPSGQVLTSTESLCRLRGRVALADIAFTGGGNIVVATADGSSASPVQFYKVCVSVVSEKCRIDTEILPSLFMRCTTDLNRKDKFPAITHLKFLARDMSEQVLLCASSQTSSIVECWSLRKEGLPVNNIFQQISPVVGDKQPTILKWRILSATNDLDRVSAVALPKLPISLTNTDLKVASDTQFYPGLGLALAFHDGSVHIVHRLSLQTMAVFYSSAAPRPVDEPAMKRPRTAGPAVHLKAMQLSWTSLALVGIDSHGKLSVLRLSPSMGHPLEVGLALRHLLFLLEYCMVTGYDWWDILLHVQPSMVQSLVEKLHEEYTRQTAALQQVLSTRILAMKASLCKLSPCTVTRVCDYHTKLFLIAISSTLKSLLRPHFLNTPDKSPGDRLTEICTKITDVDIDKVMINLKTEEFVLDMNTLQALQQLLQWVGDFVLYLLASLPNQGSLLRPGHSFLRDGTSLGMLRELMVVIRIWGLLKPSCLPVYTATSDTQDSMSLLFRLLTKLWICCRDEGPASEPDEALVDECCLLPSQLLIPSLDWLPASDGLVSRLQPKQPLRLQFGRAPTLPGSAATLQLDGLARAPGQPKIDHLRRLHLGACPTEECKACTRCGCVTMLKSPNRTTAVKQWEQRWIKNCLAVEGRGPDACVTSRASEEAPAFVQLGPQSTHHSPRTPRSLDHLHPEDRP
inactive: [1] -0.04 | crizotinib -0.072 | [2] -0.071 | [3] 0.06 | duvelisib -0.053 | gandotinib -0.098 | tozasertib -0.096 | [4] 0.063 | doramapimod 0.08 | ispinesib -0.097

LUC7L2 (UniProt Q9Y383)
active: [3] -0.439
inactive: [1] -0.083 | crizotinib 0.02 | [2] 0.053 | duvelisib -0.002 | gandotinib 0.031 | tozasertib 0.065 | [4] 0.03 | doramapimod -0.03 | ispinesib 0.111

MAP1LC3B2 (UniProt A6NCE7)
inactive: [1] 0.035 | crizotinib -0.047 | [2] 0.054 | [3] -0.144 | duvelisib 0.061 | gandotinib -0.012 | tozasertib 0.114 | [4] 0.011 | doramapimod 0.003 | ispinesib 0.02

METTL18 (UniProt O95568)
inactive: [1] 0.003 | crizotinib -0.043 | [2] 0.053 | [3] -0.012 | duvelisib 0.004 | gandotinib -0.045 | tozasertib -0.115 | [4] 0.012 | doramapimod -0.001 | ispinesib 0.004

MED17 (UniProt Q9NVC6)
inactive: [1] -0.02 | crizotinib -0.004 | [2] 0.028 | [3] 0.119 | duvelisib -0.067 | gandotinib 0.007 | tozasertib -0.042 | [4] 0.109 | doramapimod 0.022 | ispinesib -0.049

ITPRIP (UniProt Q8IWB1)
Sequence of UniProt Q8IWB1 (Q8IWB1 whole entry, looked up): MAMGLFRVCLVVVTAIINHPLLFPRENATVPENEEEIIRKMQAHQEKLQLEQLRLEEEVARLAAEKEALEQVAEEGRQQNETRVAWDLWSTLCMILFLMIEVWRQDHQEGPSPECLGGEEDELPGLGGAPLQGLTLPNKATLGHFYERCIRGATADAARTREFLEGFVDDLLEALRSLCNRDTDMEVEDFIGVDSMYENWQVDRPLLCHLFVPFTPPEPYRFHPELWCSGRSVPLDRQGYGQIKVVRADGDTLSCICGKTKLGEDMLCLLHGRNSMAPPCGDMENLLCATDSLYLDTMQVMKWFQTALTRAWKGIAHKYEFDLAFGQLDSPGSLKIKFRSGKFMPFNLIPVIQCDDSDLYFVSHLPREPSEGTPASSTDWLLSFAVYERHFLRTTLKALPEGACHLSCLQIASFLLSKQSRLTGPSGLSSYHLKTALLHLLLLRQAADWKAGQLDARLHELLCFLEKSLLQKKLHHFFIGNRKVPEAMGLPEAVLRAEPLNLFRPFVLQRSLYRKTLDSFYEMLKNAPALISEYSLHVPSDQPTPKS
inactive: [1] -0.002 | crizotinib 0.056 | [2] 0.012 | [3] -0.039 | duvelisib 0.005 | gandotinib -0.049 | tozasertib 0.045 | [4] 0.038 | doramapimod 0.062 | ispinesib -0.037

MAP2K1 (UniProt Q02750)
Sequence of UniProt Q02750 (Q02750 whole entry, looked up): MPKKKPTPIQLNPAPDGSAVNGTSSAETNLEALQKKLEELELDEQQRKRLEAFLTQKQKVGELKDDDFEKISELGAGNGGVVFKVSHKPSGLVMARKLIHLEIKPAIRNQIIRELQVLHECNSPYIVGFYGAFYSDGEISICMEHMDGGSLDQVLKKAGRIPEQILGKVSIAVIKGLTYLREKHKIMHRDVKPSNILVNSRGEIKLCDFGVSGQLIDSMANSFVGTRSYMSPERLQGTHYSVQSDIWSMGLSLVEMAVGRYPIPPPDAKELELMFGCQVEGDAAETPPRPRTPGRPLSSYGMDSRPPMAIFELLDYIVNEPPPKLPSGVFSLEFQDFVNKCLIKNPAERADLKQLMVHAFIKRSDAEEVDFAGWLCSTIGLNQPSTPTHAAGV
inactive: [1] 0.055 | crizotinib -0.019 | [2] 0.088 | [3] -0.092 | duvelisib 0.059 | gandotinib 0.005 | tozasertib -0.009 | [4] -0.038 | doramapimod -0.05 | ispinesib -0.009

MAP4 (UniProt E7EVA0)
inactive: [1] 0.023 | crizotinib -0.02 | [2] -0.222 | [3] 0.231 | duvelisib -0.084 | gandotinib -0.001 | tozasertib 0.124 | [4] -0.017 | doramapimod 0.136 | ispinesib -0.134

ME2 (UniProt P23368)
Sequence of UniProt P23368 (P23368 whole entry, looked up): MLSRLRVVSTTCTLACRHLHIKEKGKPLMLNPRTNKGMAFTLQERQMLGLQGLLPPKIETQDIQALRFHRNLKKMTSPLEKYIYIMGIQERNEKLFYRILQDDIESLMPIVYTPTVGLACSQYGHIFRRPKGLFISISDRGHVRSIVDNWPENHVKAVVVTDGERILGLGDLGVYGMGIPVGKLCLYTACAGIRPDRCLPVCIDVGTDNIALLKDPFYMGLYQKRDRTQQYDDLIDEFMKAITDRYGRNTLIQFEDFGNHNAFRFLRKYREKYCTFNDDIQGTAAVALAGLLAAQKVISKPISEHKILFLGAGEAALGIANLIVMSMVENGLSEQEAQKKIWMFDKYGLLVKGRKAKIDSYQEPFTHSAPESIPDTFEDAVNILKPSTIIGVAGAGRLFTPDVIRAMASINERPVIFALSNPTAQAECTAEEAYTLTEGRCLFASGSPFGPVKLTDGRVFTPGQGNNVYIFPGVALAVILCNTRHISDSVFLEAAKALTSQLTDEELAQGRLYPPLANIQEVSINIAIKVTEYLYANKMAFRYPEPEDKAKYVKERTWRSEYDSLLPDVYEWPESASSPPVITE
inactive: [1] -0.027 | [2] -0.048 | [3] 0.009 | duvelisib 0.043 | gandotinib -0.016 | tozasertib -0.001 | [4] -0.002 | doramapimod -0.016
active: crizotinib 0.282 | ispinesib 0.334

LMNB2 (UniProt Q03252)
inactive: [1] 0.007 | crizotinib 0.039 | [2] 0.179 | [3] 0.079 | duvelisib 0.072 | gandotinib -0.003 | tozasertib 0.03 | [4] 0.033 | doramapimod 0.019 | ispinesib 0.016

MAP2K3 isoform 3 (UniProt P46734)
Sequence of UniProt P46734 (P46734 whole entry, looked up): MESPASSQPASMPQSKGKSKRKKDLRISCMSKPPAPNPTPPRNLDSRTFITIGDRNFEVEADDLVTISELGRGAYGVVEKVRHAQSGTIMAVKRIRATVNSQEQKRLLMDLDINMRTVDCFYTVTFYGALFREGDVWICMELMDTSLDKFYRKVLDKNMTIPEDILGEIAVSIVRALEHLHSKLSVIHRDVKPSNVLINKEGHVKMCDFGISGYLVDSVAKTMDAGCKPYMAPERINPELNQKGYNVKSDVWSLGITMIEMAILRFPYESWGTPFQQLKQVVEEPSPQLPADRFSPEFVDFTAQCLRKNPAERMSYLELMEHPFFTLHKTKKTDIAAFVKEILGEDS
inactive: [1] 0.054 | crizotinib -0.049 | [2] -0.068 | [3] 0.043 | duvelisib 0.091 | gandotinib -0.001 | tozasertib 0.005 | [4] -0.007 | doramapimod 0.012 | ispinesib -0.02

MCCC2 (UniProt Q9HCC0)
inactive: [1] -0.004 | crizotinib 0.028 | [2] 0.027 | [3] -0.053 | duvelisib 0.054 | gandotinib 0.051 | tozasertib -0.011 | [4] -0.022 | doramapimod 0 | ispinesib 0.047

MIEF1 (UniProt L0R8F8)
inactive: [1] -0.023 | crizotinib 0.068 | [2] -0.067 | [3] -0.065 | duvelisib 0.151 | gandotinib -0.062 | tozasertib 0.023 | [4] -0.025 | doramapimod -0.04 | ispinesib -0.03

MAPKAPK5 (UniProt Q8IW41)
inactive: [1] 0.012 | crizotinib -0.046 | [2] 0.027 | [3] 0.069 | duvelisib 0.056 | gandotinib 0.297 | tozasertib -0.042 | [4] -0.013 | doramapimod 0.141 | ispinesib -0.017

LARP7 isoform 3 (UniProt Q4G0J3)
inactive: [1] -0.001 | crizotinib 0.022 | [2] 0.068 | [3] -0.077 | duvelisib -0.013 | gandotinib -0.065 | tozasertib 0.071 | [4] 0.088 | doramapimod 0.012 | ispinesib -0.007

LEMD3 (UniProt Q9Y2U8)
Sequence of UniProt Q9Y2U8 (Q9Y2U8 whole entry, looked up): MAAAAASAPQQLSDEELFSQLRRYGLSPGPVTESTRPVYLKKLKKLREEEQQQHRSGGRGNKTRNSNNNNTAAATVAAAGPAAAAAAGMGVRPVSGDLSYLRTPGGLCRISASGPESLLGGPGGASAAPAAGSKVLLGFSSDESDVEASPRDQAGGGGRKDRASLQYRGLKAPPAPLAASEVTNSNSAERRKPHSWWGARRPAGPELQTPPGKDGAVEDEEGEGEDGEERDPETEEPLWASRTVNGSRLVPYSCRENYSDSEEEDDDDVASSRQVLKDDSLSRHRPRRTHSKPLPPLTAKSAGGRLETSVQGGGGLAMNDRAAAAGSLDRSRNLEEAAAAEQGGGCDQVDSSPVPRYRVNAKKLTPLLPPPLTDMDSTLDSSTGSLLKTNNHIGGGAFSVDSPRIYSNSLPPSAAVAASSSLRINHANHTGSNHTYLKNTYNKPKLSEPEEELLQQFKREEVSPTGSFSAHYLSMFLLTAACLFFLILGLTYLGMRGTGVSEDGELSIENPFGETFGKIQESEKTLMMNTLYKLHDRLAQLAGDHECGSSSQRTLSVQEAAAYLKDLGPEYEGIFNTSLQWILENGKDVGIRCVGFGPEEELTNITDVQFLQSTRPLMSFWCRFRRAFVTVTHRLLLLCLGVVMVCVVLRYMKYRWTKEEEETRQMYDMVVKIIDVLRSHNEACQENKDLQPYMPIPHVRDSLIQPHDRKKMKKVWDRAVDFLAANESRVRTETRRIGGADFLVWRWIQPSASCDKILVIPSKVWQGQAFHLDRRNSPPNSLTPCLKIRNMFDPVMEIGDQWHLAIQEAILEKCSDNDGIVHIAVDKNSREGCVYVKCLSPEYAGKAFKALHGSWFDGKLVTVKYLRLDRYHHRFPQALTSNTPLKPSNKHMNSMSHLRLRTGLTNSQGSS
inactive: [1] 0.072 | crizotinib -0.12 | [2] -0.084 | [3] -0.016 | duvelisib -0.003 | gandotinib 0.006 | tozasertib -0.015 | [4] 0.114 | doramapimod -0.002 | ispinesib -0.095

KLHDC4 (UniProt Q8TBB5)
inactive: [1] 0.093 | crizotinib 0.157 | [2] -0.07 | [3] 0.111 | duvelisib -0.091 | gandotinib 0.041 | tozasertib 0.025 | [4] 0.039 | doramapimod 0.069 | ispinesib 0

KIF2C (UniProt Q99661)
inactive: [1] -0.016 | crizotinib -0.171 | [2] -0.028 | [3] 0.012 | duvelisib -0.048 | gandotinib -0.065 | tozasertib -0.035 | [4] 0.082 | doramapimod 0.007 | ispinesib -0.028
